Drawing on PubChem BioAssay (NCI), this text covers growth for 10 molecules.

About 83,000 compounds went through this panel and 20% of them were active in at least one assay; those are over-represented in the sample as a whole.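 Percent growth is the endpoint: 0 to 100 indicates growth inhibition (40 means 60% inhibition), 0 means no net growth, and negative values indicate cell death.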 Values without a mark were called inactive. Calls of active or inactive are those of the source. How the source made its calls: active means growth percent below 10; inactive means the rest.

Assay in all cases: NCI-60 one-dose screen, 48 h (100 = growth as untreated, 0 = no growth, -100 = all killed)
Holding throughout (details): 10 µM

The subject of experiment [1] is RPMI-8226 leukemia.
For experiment [2], the system named is OVCAR-8 ovarian.
Experiment [3] deals with OVCAR-5 ovarian.
For experiment [4], the system named is OVCAR-4 ovarian.
The subject of experiment [5] is SK-OV-3 ovarian.
Experiment [6] deals with IGROV1 ovarian.
Experiment [7] relates to OVCAR-3 ovarian.
Experiment [8] relates to HS 578T breast.
Experiment [9] has as its system NCI/ADR-RES ovarian.
The subject of experiment [10] is BT-549 breast.
Experiment [11] concerns MDA-MB-435 melanoma.
The test system of experiment [12] is SW-620 colon.
The test system of experiment [13] is MCF7 breast.
Experiment [14] deals with HCT-116 colon.
The subject of experiment [15] is HCC-2998 colon.
In experiment [16] the test system is KM12 colon.

With `COc1ccc(-c2nn(-c3cccc(NC(=O)Nc4ccccc4)c3)cc2-c2ccncc2)cc1Cl`, the growth in experiment [1] is -35.3% (active); in experiment [2], 0.341% (active); in experiment [3], 35.5%; in experiment [4], 41.4%; in experiment [5] it was 80.5%; in experiment [6] it was 33.3%. For the same molecule, the growth is 39.4% in [7]; 31.9% in experiment [8]; 22.4% in experiment [9]; -40.9% (active) in experiment [10]; -66.5% (active) in experiment [11]; -19.7% (active) in [12]. Besides, the growth in experiment [13] is 0.285% (active); in [14] it was 5.36% (active); in experiment [15], -71.1% (active); in [16], -16.2% (active).

As for `N#CC1=C(Nc2ccccc2Cl)SC(c2ccccc2O)NC1=O` (configuration not stated), the growth is 97.1% in [1]; 111% in experiment [2]; 105% in [3]; 111% in experiment [4]; 116% in experiment [5]; 102% in experiment [6]. Besides, the growth in experiment [7] is 127%; in [8], 116%; in [9] it was 110%; in [11] it was 120%; in experiment [12], 105%; in [13], 105%. In addition, the values for the growth in [14], in experiment [15] and in experiment [16] were 109%, 109% and 116%, respectively.

Take `CCN(CC)CCC(CNc1c(C)cnc2cc(Cl)ccc12)c1ccc(Cl)cc1` (configuration not stated): the growth in [1] is 44%; in experiment [2], 61.8%; in experiment [3], 54.6%; in experiment [4] it was 56.6%; in [5] it was 81.7%; in [6], 46.4%. Further, the growth was 70.8% in [7]; 70.1% in experiment [8]; 59% in [9]; 67.7% in experiment [10]; -7.89% (active) in experiment [11]; 51.2% in [12]. For the same molecule, the growth in experiment [13] is 39.7%; in experiment [14], 23%; in experiment [15], 26.7%; in experiment [16] it was 79.8%.

On to `Nc1c(C(=O)Nc2ccccc2Cl)sc2nc3c(cc12)C(=O)CCC3`, for which the growth in experiment [1] was 87.9%; in experiment [2] it was 100%; in [3] it was 70.5%; in experiment [4], 84.4%; in experiment [5], 13.8%; in experiment [6], 62.9%. For the same molecule, the growth is 56.4% in experiment [7]; 40.8% in experiment [8]; 57.2% in [9]; 61.2% in experiment [10]; -53.3% (active) in experiment [11]; 29% in experiment [12]. In addition, the growth in experiment [13] was 16.1%; in experiment [14], 76.5%; in [15], 63.2%; in experiment [16], 28.5%.

Turning to `N=c1nc(N)ncn1-c1ccccc1`, the growth in [1] was 97.7%; in experiment [2], 99.5%; in experiment [3] it was 95%; in [4], 100%; in [5], 96.3%; in [6] it was 104%. In addition, the growth in experiment [7] was 116%; in experiment [8], 101%; in experiment [9], 102%; in experiment [10] it was 107%; in experiment [11], 107%; in experiment [12] it was 107%. The growth in experiment [13] is 92.4%; in experiment [14], 97.4%; in experiment [15] it was 101%; in experiment [16], 108%.

On to `CCCCCCCCCCCCCC[n+]1ccc(C(N)=O)cc1`, for which the growth in experiment [1] was -41.2% (active); in experiment [2], 1.18% (active); in [3] it was -4.86% (active); in experiment [4], 32.4%; in experiment [5], 34.3%; in experiment [6], 110%. Also, the growth in experiment [7] is -27.1% (active); in experiment [8], -14.5% (active); in experiment [9], 96.1%; in [10], -50.9% (active); in experiment [11] it was 8.53% (active); in experiment [12] it was 7.11% (active). For the same molecule, the growth is 22.8% in experiment [13], 6.07% (active) in experiment [14], 6.43% (active) in experiment [15] and -87.2% (active) in experiment [16].

With `O=[N+]([O-])c1cccc(-c2ncc(-c3ccc(Cl)cc3Cl)[nH]2)c1`, the growth is -8.35% (active) in experiment [1]; 83.5% in experiment [2]; 117% in experiment [3]; 70% in experiment [4]; 115% in experiment [5]; 26.6% in [6]. In addition, the growth in [7] was 59.8%; in experiment [8] it was 44.9%; in [9] it was 97.2%; in [11] it was 76.5%; in [12], -88% (active); in [13], -8.38% (active). Further, the growth in experiment [14] was 13.5%; in experiment [15], 58.1%; in experiment [16], 15.7%.

Take `O=C(Nc1ccncc1)C(=O)c1cn(S(=O)(=O)c2cccc3ccccc23)c2ccccc12`: the growth was 43.1% in [1]; 92.4% in experiment [2]; 102% in [3]; 79.6% in [4]; 87.9% in experiment [5]; 73.8% in experiment [6]. Also, the growth in experiment [7] is 88.2%; in [8], 100%; in experiment [9], 78.4%; in experiment [11], -7.64% (active); in [12] it was 71.4%; in experiment [13], 52.3%. Further, the growth in experiment [14] is 45.8%; in [15] it was 64.8%; in experiment [16], 55%.

For the molecule `O=C(Nc1cccc(-n2cc(-c3ccncc3)c(-c3ccc(O)c(Cl)c3)n2)c1)c1ccc(Cl)c(Cl)c1`, the growth in [1] was 18.1%; in [2] it was 35.7%; in [3] it was 109%; in [4] it was 67%; in experiment [5] it was 80.9%; in experiment [6], 60.7%. Besides, the growth was 81.7% in experiment [7]; 53.8% in experiment [8]; 49.6% in experiment [9]; 68.5% in [10]; 47.2% in [11]; 28.2% in experiment [12]. Also, the growth was 35.5% in experiment [13], 44.4% in experiment [14], 54.3% in experiment [15] and 43.9% in [16].

As to `COc1cc(-c2nc(Nc3nc4ccccc4s3)[nH]c(=O)c2C#N)cc(OC)c1O`, the growth in [1] was 89.9%; in experiment [2] it was 99%; in [3], 109%; in [4], 109%; in experiment [5], 108%; in [6], 128%. The growth was 104% in [7]; 107% in [8]; 111% in experiment [9]; 98.1% in experiment [10]; 120% in [11]; 110% in experiment [12]. The growth in experiment [13] is 95.7%; in experiment [14], 94.7%; in experiment [15], 104%; in experiment [16] it was 114%.
